In PubChem BioAssay:
Records with an inconclusive call do not appear. Calls of active or inactive are those of the source.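 Rule for the calls, unless noted: active = compound raises insulin release from rat beta cells at 5 mM glucose, no numeric limit stated; inactive = the rest.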

Columns and labels:
[1] = stimulators of insulin release from INS-1E, primary screen, cell-based, 5 mM glucose, NPC library (AID 1117329); conditions: rat INS-1E insulin secretion, at 10 µM, stronger effect = higher value
[2] = growth inhibition of GSK3B-pretreated HCT116 cells – cell-based, CellTiter-Glo, 0.2 to 20 µM (AID 1117336;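 active = compounds lowering colon cancer cell viability after pretreatment blocking the GSK3B kinase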); conditions: HCT116 viability after GSK3B inhibitor, at 20 µM, stronger effect = higher value
[3] = inhibition of endothelial tube formation, primary screen, imaging, VEGF stimulated, CD31 staining, tube area, NPC library (AID 1117340;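 active = compound that reduces growth-factor-driven endothelial tube area in a mixed cell culture, no cutoff stated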); conditions: VEGF-stimulated ADSC/ECFC co-culture, at 10 µM, stronger effect = higher value
[4] = GLP1 release stimulators, primary, NCI-H716, NPC library (AID 1117341;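 active = compound raises GLP1 secretion from the human gut endocrine cells, with no numeric limit stated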); conditions: NCI-H716 cells, at 10 µM, stronger effect = higher value
[5] = HCT116 colon cancer cell growth inhibition, primary screen, CellTiter-Glo luminescence, NPC library (AID 1117342;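 active = compounds that lower survival of HCT116 colon cancer cells in the luminescence readout, no numeric limit stated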); conditions: at 20 µM (top of the series)
[6] = reduced SW480 viability measured with CellTiter-Glo, NPC library, primary (AID 1117343;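 active = compounds that lower viability of the colon cancer cells in the luminescence readout, with no numeric limit stated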); conditions: CellTiter-Glo luminescence; at 20 µM (top of the series)
[7] = NPC library primary testing for decreased DLD-1 cell viability via CellTiter-Glo (AID 1117346;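 active = compounds that lower survival of DLD-1 colon cancer cells in the luminescence readout, no cutoff given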); conditions: DLD-1 viability, CellTiter-Glo luminescence; at 20 µM (top of the series)
[8] = target: 6-phosphogluconate dehydrogenase, decarboxylating (Homo sapiens) (UniProt P52209); experiment: inhibition of human phosphogluconate dehydrogenase – biochemical, recombinant enzyme, NADPH absorbance, primary screen (AID 1159550;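 active = at least 20% inhibition of 6-phosphogluconate dehydrogenase activity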); conditions: recombinant 6PGD, NADPH absorbance 341 nm; at 10 µM; stronger effect = higher value
[9] = EMT-state selective cytotoxicity in co-culture – imaging, PC-3E GFP, TEM4-18 mCherry, primary screen (AID 1345086;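 active = compounds killing one labelled cell type while sparing the other, by normalised counts and ratio limits, not self-fluorescent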;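 for all read-outs here: cells exposed to compound for 72 h before imaging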;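 for red/green cell ratio (normalised): normalised mesenchymal count divided by normalised epithelial count so high means epithelial killing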); conditions: PC-3E GFP / TEM4-18 mCherry co-culture, imaging cell counts, at 1 µM; for red/green cell ratio (normalised): actives lie on both sides, counts scaled to control wells, 1 = unselective
[10] = system: Aerobactin synthetase IucA (Klebsiella pneumoniae); experiment: inhibition of K. pneumoniae IucA enzyme – biochemical, Tocris library, absorbance (AID 1345561; call rule not given here;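 note: 100% = enzyme without compound and 0% = no enzyme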); conditions: purified IucA enzyme assay, absorbance (OD) read-out; stronger effect = lower value;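 tested at 8 µM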
[11] = viability loss in pontine glioma line – cell-based, SU-DIPG-XIII, MIPE4.0, CellTiter-Glo, qHTS, dose response (AID 1347061; cut-off not given, nearly all actives have AC50 up to about 37 µM;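 note: cells exposed to compound for 48 hours before readout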); conditions: CellTiter-Glo ATP luminescence
[12] = viability loss in pontine glioma line – cell-based, JHH-DIPG-1, MIPE4.0, CellTiter-Glo, qHTS, dose response (AID 1347062; cut-off not given, nearly all actives have AC50 up to about 27 µM); conditions: JHH-DIPG-1 viability, CellTiter-Glo ATP luminescence
[13] = viability loss in pontine glioma line – cell-based, SU-DIPG-IV, MIPE4.0, CellTiter-Glo, qHTS, dose response (AID 1347063; cut-off not given, nearly all actives have AC50 up to about 30 µM;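 note: compound exposure lasted 48 hours before the viability readout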); conditions: CellTiter-Glo ATP luminescence
[14] = viability loss in pontine glioma line – cell-based, SU-DIPG-XVII, MIPE5.0, CellTiter-Glo, qHTS, dose response (AID 1347060; cut-off not given, nearly all actives have AC50 up to about 26 µM); conditions: CellTiter-Glo ATP luminescence
[15] = viability loss in pontine glioma line – cell-based, SU-DIPG-XIII, MIPE5.0, CellTiter-Glo, qHTS, dose response (AID 1347064; cut-off not given, nearly all actives have AC50 up to about 23 µM); conditions: CellTiter-Glo ATP luminescence
[16] = measured here: epithelial PC-3E GFP cell survival
[17] = measured here: mesenchymal TEM4-18 mCherry cell survival

Chain of 6-phosphogluconate dehydrogenase, decarboxylating (Homo sapiens) (P52209 whole entry, looked up): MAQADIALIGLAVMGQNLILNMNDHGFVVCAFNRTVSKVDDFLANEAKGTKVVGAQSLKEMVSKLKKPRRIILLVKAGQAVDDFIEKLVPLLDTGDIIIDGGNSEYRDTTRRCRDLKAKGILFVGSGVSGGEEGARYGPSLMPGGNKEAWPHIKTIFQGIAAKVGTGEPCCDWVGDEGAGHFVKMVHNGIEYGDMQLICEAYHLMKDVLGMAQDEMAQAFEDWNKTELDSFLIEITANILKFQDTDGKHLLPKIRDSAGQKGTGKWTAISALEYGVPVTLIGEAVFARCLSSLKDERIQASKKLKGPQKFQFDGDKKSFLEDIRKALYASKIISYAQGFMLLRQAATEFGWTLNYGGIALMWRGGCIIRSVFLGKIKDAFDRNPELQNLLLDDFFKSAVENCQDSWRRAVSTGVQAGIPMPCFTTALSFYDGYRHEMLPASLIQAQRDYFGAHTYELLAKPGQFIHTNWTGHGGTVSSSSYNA

O=C(c1ccc(F)cc1)C1CCN(CCn2c(=O)[nH]c3ccccc3c2=O)CC1
0.88: normalised cell number [9, 17]
0.99: normalised cell number [9, 16]
active: tube area decrease [3] -2.2% | inhibition of viability [5] 52.6%
inactive: insulin secretion stimulation [1] 2.5% | viability decrease [2] 19.4% | GLP1 secretion stimulation [4] 2.6% | viability decrease (inhibition) [6] 19.5% | viability decrease (inhibition) [7] 16.9% | inhibition [8] 8.02% | red/green cell ratio (normalised) [9] 0.88 | remaining activity [10] 124% | outcome [11] | outcome [12] | outcome [13]

CC(=O)Nc1ccc(O)cc1
inactive: insulin secretion stimulation [1] -0.1% | viability decrease [2] 9.25% | tube area decrease [3] -15.2% | GLP1 secretion stimulation [4] 1.9% | inhibition of viability [5] 1.2% | viability decrease (inhibition) [6] 34.3% | viability decrease (inhibition) [7] 3.3% | inhibition [8] 13.8% | red/green cell ratio (normalised) [9] 1.05 | remaining activity [10] 121% | outcome [11] | outcome [12]
1.16: normalised cell number [9, 17]
1.11: normalised cell number [9, 16]

COC(=O)N/N=C/c1c[n+]([O-])c2ccccc2[n+]1[O-]
0.81: normalised cell number [9, 17]
1.24: normalised cell number [9, 16]
inactive: insulin secretion stimulation [1] 1.9% | viability decrease [2] 18.7% | tube area decrease [3] 22.2% | GLP1 secretion stimulation [4] 5.7% | inhibition of viability [5] -3% | viability decrease (inhibition) [6] -10.2% | viability decrease (inhibition) [7] -4.9% | inhibition [8] 11.2% | red/green cell ratio (normalised) [9] 0.65

CCN(CC)CCOCCOC(=O)C1(c2ccccc2)CCCC1
inactive: viability decrease [2] 19.3% | tube area decrease [3] -3.1% | GLP1 secretion stimulation [4] 5.7% | viability decrease (inhibition) [6] 20.6% | inhibition [8] 1.3% | red/green cell ratio (normalised) [9] 1.27 | remaining activity [10] 92.5%
active: insulin secretion stimulation [1] 60% | inhibition of viability [5] 56.4% | viability decrease (inhibition) [7] 62.5%
1: normalised cell number [9, 16]
1.28: normalised cell number [9, 17]

Cc1cc(C(C)(C)C)c(O)c(C(C)(C)C)c1
0.94: normalised cell number [9, 17]
1.01: normalised cell number [9, 16]
inactive: insulin secretion stimulation [1] -0.6% | viability decrease [2] -7.15% | tube area decrease [3] -2.9% | GLP1 secretion stimulation [4] 14.2% | inhibition of viability [5] 10.4% | viability decrease (inhibition) [6] 3.9% | viability decrease (inhibition) [7] -5.5% | inhibition [8] 14.6% | red/green cell ratio (normalised) [9] 0.93

CSc1ccc2c(c1)C(N1CCN(C)CC1)Cc1ccccc1S2 (stereo not given)
active: insulin secretion stimulation [1] 30.7% | viability decrease [2] 111% | tube area decrease [3] 61.8% | inhibition of viability [5] 113% | viability decrease (inhibition) [6] 132% | viability decrease (inhibition) [7] 102%
0.72: normalised cell number [9, 16]
inactive: GLP1 secretion stimulation [4] 19.2% | inhibition [8] -11.1% | red/green cell ratio (normalised) [9] 1.1 | remaining activity [10] 107%
0.79: normalised cell number [9, 17]

COc1ccc2[nH]cc(CCNC(C)=O)c2c1
inactive: insulin secretion stimulation [1] -2.5% | viability decrease [2] -6.45% | tube area decrease [3] -3.4% | GLP1 secretion stimulation [4] 4.5% | inhibition of viability [5] -6.9% | viability decrease (inhibition) [6] 20.8% | viability decrease (inhibition) [7] 7.55% | inhibition [8] 6.51% | red/green cell ratio (normalised) [9] 1.02 | remaining activity [10] 102% | outcome [14] | outcome [11] | outcome [12] | outcome [15]
0.84: normalised cell number [9, 16]
0.86: normalised cell number [9, 17]

CC(N)CCCC(C)(C)O (stereo not given)
inactive: insulin secretion stimulation [1] 0.6% | viability decrease [2] -36.1% | tube area decrease [3] -13.2% | GLP1 secretion stimulation [4] -1.9% | inhibition of viability [5] -2.33% | viability decrease (inhibition) [6] 13% | viability decrease (inhibition) [7] -0.1% | inhibition [8] -2.18% | red/green cell ratio (normalised) [9] 0.95
0.93: normalised cell number [9, 17]
0.99: normalised cell number [9, 16]

COc1ccc(CN(CCN(C)C)c2ccccn2)cc1
1.02: normalised cell number [9, 16]
active: insulin secretion stimulation [1] 68.9%
inactive: viability decrease [2] 3.3% | tube area decrease [3] 14.4% | GLP1 secretion stimulation [4] 1.2% | inhibition of viability [5] -7.7% | viability decrease (inhibition) [6] 22.5% | viability decrease (inhibition) [7] -34.8% | inhibition [8] 4.83% | red/green cell ratio (normalised) [9] 1.1 | remaining activity [10] 118%
1.12: normalised cell number [9, 17]

Nc1c(Br)cc(Br)cc1CNC1CCC(O)CC1 (stereo not given)
0.84: normalised cell number [9, 17]
1.16: normalised cell number [9, 16]
inactive: insulin secretion stimulation [1] 4.7% | viability decrease [2] 33.6% | tube area decrease [3] 20.4% | GLP1 secretion stimulation [4] -1.7% | inhibition of viability [5] 34.3% | viability decrease (inhibition) [6] 11.2% | viability decrease (inhibition) [7] 14% | inhibition [8] -12.9% | red/green cell ratio (normalised) [9] 0.72 | remaining activity [10] 105%

Cc1scc2c1N(C(=O)CN1CCN(C)CC1)c1ccccc1NC2=O
0.92: normalised cell number [9, 17]
0.88: normalised cell number [9, 16]
inactive: insulin secretion stimulation [1] 4% | viability decrease [2] -15.9% | tube area decrease [3] -6.3% | GLP1 secretion stimulation [4] -2.6% | inhibition of viability [5] -4.6% | viability decrease (inhibition) [6] 2% | inhibition [8] 10.3% | red/green cell ratio (normalised) [9] 1.05 | remaining activity [10] 94.5%
active: viability decrease (inhibition) [7] 1.4%

CCCOc1ccccc1-c1nc2n[nH]nc2c(=O)[nH]1
0.97: normalised cell number [9, 17]
inactive: insulin secretion stimulation [1] -0.8% | viability decrease [2] -203% | tube area decrease [3] -11.3% | GLP1 secretion stimulation [4] 1.4% | inhibition of viability [5] 17.5% | viability decrease (inhibition) [6] 9.4% | viability decrease (inhibition) [7] 1% | inhibition [8] -4.08% | red/green cell ratio (normalised) [9] 0.95 | remaining activity [10] 122%
1.02: normalised cell number [9, 16]
